High-throughput results deposited in PubChem by National Center for Advancing Translational Sciences (NCATS).
Compounds with a hit are over-represented: about 2.3% of the library has one in this group of screens.
Pol eta inh: qHTS for Inhibitors of Polymerase Eta; DNA polymerase eta (Homo sapiens), Q9Y253; recombinant Pol eta, fluorescent DNA replication assay; Potency, µM (top dose mostly 114 µM), most hits filed as inhibitors; 390,000 compounds, 1.2% hits
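Fluorescent replication assay: 50 nM final substrate added after a 15 min room-temperature compound preincubation with 10 nM enzyme. Signal taken at 0 min and again at 10 min.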
WRN inhibitor: qHTS for Inhibitors of WRN Helicase. 360,000 compounds, 0.46% hits. Bifunctional 3'-5' exonuclease/ATP-dependent helicase WRN (Homo sapiens), Q14191. WRN helicase unwinding, fluorescent forked duplex, kinetic. Potency, µM (top dose mostly 114 µM), usual class: inhibitors. AID 651768, 2012; further: nearly all actives have a fitted effect of over 55% in size
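Primary qHTS, 1536-well format. 20 nM WRN + compound, 15 min RT; start with 100 nM forked fluorophore/quencher duplex, 2 mM ATP (final); kinetic read ex 525/em 598 nm.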
Pol kappa inh: qHTS for Inhibitors of Polymerase Kappa; DNA polymerase kappa (Homo sapiens), Q9UBT6; AID 588579, 2011; purified Pol kappa, fluorescent DNA synthesis assay, 10 min; 400,000 compounds, 0.53% hits; Potency, µM (top dose mostly 107 µM), hits mostly inhibitors
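Inhibition of 10 nM Pol kappa is measured by a fluorescent read-out at 0 and 10 min following addition of 50 nM substrate (final), with a 15-min room-temperature compound preincubation.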
Pol beta inh: qHTS Assay for Inhibitors of DNA Polymerase Beta | P06746 | Pol beta primer extension/strand displacement, fluorescence kinetic | Potency, µM (top dose mostly 114 µM), most hits filed as inhibitors | 340,000 compounds, 1.3% hits
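Human Pol beta at 10 nM; strand-displacement substrate 50 nM final. Compound exposure 15 min at room temperature before start, reaction 10 min at room temperature.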
POLI inh: qHTS for Inhibitors of Polymerase Iota; DNA polymerase iota (Homo sapiens), Q9UNA4; Pol iota fluorescent replication assay, 10 min; Potency, µM (doses to about 115 µM), usual class: inhibitors; 390,000 compounds, 1% hits; AID 588590, 2011
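Fluorescent replication assay read twice, at 0 min and 10 min after adding 50 nM (final) substrate. Enzyme (10 nM) and compounds were first incubated 15 min at room temperature; enzyme-free buffer wells were negative controls.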
Large screens that a line does not name were inactive. The call rests on the fitted dose curve; in most records, active means well fitted curve in the direction sought with a large enough effect; inconclusive means small, poorly fitted or top-dose-only effect, or another doubt; inactive means no such curve, though single readings can be large; an effect the other way counts as inactive or inconclusive.

COc1ccc(-c2nn(-c3ccccc3)cc2C(=O)Nc2cccc(C(=O)O)c2)cc1[N+](=O)[O-]	WRN inhibitor inconclusive, Pol beta inh 35.5µM
Cc1ccc2nc(-c3ccc(-c4ccccn4)s3)cn2c1	WRN inhibitor inconclusive, Pol beta inh 40µM, POLI inh inconclusive
COc1ccc(Cn2c(N)c(C#N)c3nc4ccccc4nc32)cc1OC	POLI inh 25µM
NCCCC[C@@H]1NC(=O)c2cc([N+](=O)[O-])cc(F)c2NCCCC[C@@H](C(N)=O)NC(=O)CNC1=O	none
COc1ccc2c(c1)-c1nc(/N=C/c3ccc(O)c(OC)c3)sc1CC2	WRN inhibitor 79µM
Cc1cc(C)c(NC(=O)Nc2ccccc2)c(C)n1	none (no result: Pol beta inh)
O=C(CCN1C(=O)/C(=C\c2ccccc2F)SC1=S)Nc1ccc(C(=O)O)c(O)c1	none (no result: Pol eta inh, WRN inhibitor, Pol kappa inh, POLI inh)
CCc1ccccc1NC(=O)C1CCCN1S(=O)(=O)c1ccc(-c2ccc(=O)[nH]n2)s1 (centres undefined)	Pol eta inh 40µM, POLI inh inconclusive
O=C1CNC(=O)/C(=C/c2ccco2)N1	Pol kappa inh 79µM, POLI inh inconclusive
COc1ccc(CCc2c[nH]c(=O)c3cncnc23)cc1OC	none (no result: Pol eta inh, WRN inhibitor, Pol beta inh)
CN(C)c1ccc2ccc3cccc4ccc1c2c34	POLI inh inconclusive (no result: Pol eta inh, WRN inhibitor, Pol beta inh)
O=C(O)Cc1c(Cl)ccc(Cl)c1Cl	none (no result: Pol eta inh, WRN inhibitor, Pol beta inh, POLI inh)
COc1ccc(NC(=O)c2ccc3c(SCC(=O)O)c4c(nc3c2)CCCC4)cc1Cl	none (no result: Pol eta inh, WRN inhibitor, Pol kappa inh, POLI inh)
Cc1cc(C)c(S(=O)(=O)/N=C2\C=CC(=O)C(Cl)=C2)c(C)c1	Pol eta inh inconclusive, Pol kappa inh inconclusive, Pol beta inh 35µM, POLI inh inconclusive
COc1ccc(C=C2C(=O)OC(C)(C)OC2=O)cc1OC	none
CN(C)CCNC(=O)c1cccc2nc3c(ccc4ccccc43)nc12	Pol eta inh inconclusive, WRN inhibitor inconclusive, Pol kappa inh inconclusive, POLI inh 79µM (no result: Pol beta inh)
Oc1cc2c(c(Cl)c1O)CCNCC2c1ccccc1 (centres undefined)	Pol eta inh inconclusive, Pol beta inh inconclusive, POLI inh 31.6µM
O=C1c2ccccc2NC(c2cccc(F)c2)N1Cc1ccco1 (centres undefined)	Pol beta inh 7.9µM
CCOc1ccc(C(=O)N2CCC(c3nc4ccccc4o3)CC2)cc1	none (no result: WRN inhibitor)
CCn1nc(-c2ccccc2)c(-c2ccccc2)c(C(=O)Nc2ccccc2C(N)=O)c1=O	none (no result: WRN inhibitor)
CSCCOC(=O)c1[nH]c2c(c1C)C(=O)CC(c1ccco1)C2 (centres undefined)	Pol eta inh 18µM, WRN inhibitor 56µM, Pol kappa inh 32µM, Pol beta inh 7.9µM, POLI inh inconclusive
CCOC(=O)COc1ccc(/C=C(\C#N)c2nc3ccc(C)cc3[nH]2)cc1OC	Pol eta inh 79µM, Pol kappa inh inconclusive, Pol beta inh 11µM, POLI inh inconclusive (no result: WRN inhibitor)
C(=C\c1nnc2c3ccccc3ncn12)/c1ccccc1	none
CC1=NNC(=O)C1Oc1ccccc1 (centres undefined)	POLI inh 25µM
C=C1CCN(C(CC(C)C)C(=O)NCc2ccc(OC)cc2)S(=O)(=O)c2ccccc21 (centres undefined)	none (no result: Pol eta inh, WRN inhibitor, Pol beta inh)
COc1cc(/C=C2\SC(=S)N(NS(=O)(=O)c3ccccc3)C2=O)cc(OC)c1OC	none
CCc1ccc(NC(=O)NNC(=O)c2cc3ccccc3cc2O)cc1	Pol kappa inh inconclusive, Pol beta inh inconclusive, POLI inh inconclusive
O=S(=O)(O)c1ccc2c(N=Nc3ccc(S(=O)(=O)O)c4ccccc34)c(O)c(S(=O)(=O)O)cc2c1	Pol kappa inh 45µM, POLI inh 45µM (no result: Pol eta inh, WRN inhibitor, Pol beta inh)
Cc1cc2c(cc1S(=O)(=O)N(CCN(C)C)Cc1ccccc1)OCC(=O)N2	none (no result: WRN inhibitor)
CC(NC(=O)CSc1nc2sc3c(c2c(=O)n1-c1ccccc1)CCCC3)c1ccccc1 (centres undefined)	none
COc1ccc([C@H]2OCC3C2CO[C@@H]3c2ccc(OC)c(OC)c2)cc1OC (some centres undefined)	none (no result: Pol eta inh, WRN inhibitor, Pol beta inh, POLI inh)
O=C(CSc1ncnc2c1oc1ccccc12)NCc1ccco1	Pol beta inh 31.6µM, POLI inh inconclusive
COc1ccc2nc(NC(=O)c3cc(=O)c4cc(C)c(C)cc4o3)sc2c1	none (no result: WRN inhibitor)
COC(=O)c1ccc([C@H]2Nc3ccc(S(=O)(=O)Nc4ccc(F)cc4)cc3[C@H]3C=CC[C@H]32)cc1	none (no result: WRN inhibitor)
CN(C)c1ccc(NC(=O)CSc2nc3c(c(=O)[nH]2)CCCC3)cc1	Pol eta inh 79.4µM, Pol kappa inh inconclusive, Pol beta inh inconclusive, POLI inh inconclusive
